The record followed here is PubChem BioAssay (NCI).

This is part of a sample that, as a whole, favours compounds with a hit. Of some 83,000 tested, about 20% had one in any assay.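 In brief: 96-well plates, 48 h treatment, single concentration, percent growth endpoint.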 Active and inactive are the calls of the source.

In this assay the test system is SN12C renal. Nature of the assay: NCI-60 one-dose screen, 48 h (100 = growth as untreated, 0 = no growth, -100 = all killed). To be noted: 10 µM unless noted. As to the method:
Growth inhibition of the SN12C human tumor cell line is measured as a screen for anti-cancer activity. Cells are grown in 96 well plates and exposed to the test compound for 48 hours. Compounds are tested at a single concentration, which is 10^-5 M for most compounds. The reported endpoint is percent growth (GI% or GIPRCNT), where numbers from 0 - 100% represent growth inhibition, and numbers from -100% - 0 represent cell death. For example, a value of 40 represents 60% growth inhibition. A value of 0 means no net growth occurred over the course of the experiment. A value of -40 indicates 40% of cells at the beginning of the experiment died by the end of the experiment. A value of -100 means all cells are dead at the end of the experiment.
NCI-60 Human Tumor Cell Lines Screen was performed using the standard one-dose NCI protocol, which is described in more detail at https://dtp.cancer.gov/discovery_development/nci-60/default.htm.
Compounds with GIPRCNT values below 10 were considered active. Activity score was based on GIPRCNT using the following formula: […]
Score is 0 for GIPRCNT values of 100 or above, 50 for GIPRCNT values of 0, and 100 for GIPRCNT values of -100.
For the compound `CCCSc1nc(Nc2ccc(S(N)(=O)=O)cc2)c(C#N)c(-c2ccc(Cl)cc2)n1`, the growth is -16.2% (active). For `COc1ccc(-c2nnc3ccc(N/N=C/c4ccc(O)cc4)nn23)cc1`, the growth was 42.3% (inactive). To `COc1c(F)ccc(C(=O)Nc2ccc3nc(NC(=O)C4CCCN(S(=O)(=O)c5ccc(C(F)(F)F)cc5)C4)sc3c2)c1F` (stereo not given) belongs 82.4% (inactive); to `Brc1ccc(-c2n(Cc3ccc4ccccc4c3)c(-c3ccccc3)c(-c3ccccc3)[n+]2Cc2ccc3ccccc3c2)cc1`, -85.4% (active). To `S=C(Nc1ccccc1)Nc1ccc(OCc2nc3ccccc3[nH]2)cc1` belongs 47.1% (inactive); to `C#CCOc1ccc(/C=N/Nc2nc(-c3cc4cc(OC)ccc4oc3=O)cs2)cc1OC`, 42.3% (inactive). To `O=C(/C=C/c1ccc(O)c(O)c1)NC1CCOC1O` (stereo not given) belongs 96.4% (inactive).

Take `COc1ccc2cc([C@H](C)C(=O)N/N=C/c3ccc(Br)cc3)ccc2c1`: the growth was 97.2% (inactive). With `CCN1C(=O)N(CC)C2NNC(Sc3c(C(=O)O)c4ccccc4n(C4CCCC4)c3=O)=NC21` (stereo not given) the figure was 34.3% (inactive); with `O=C(COc1ccc(NC(=O)Nc2ccc(Cl)c(Cl)c2)cc1)N=Nc1c(O)[nH]c2ccccc12`, -32% (active); with `CN(C)CCn1c2ccccc2c2nc3ccc([N+](=O)[O-])cc3nc21`, -9.41% (active). On to `O=C(O)c1ccc(-c2ccc(/C=N/NC(=O)c3[nH]c4ccc(Br)cc4c3-c3ccccc3)o2)cc1`, for which the growth is 5.99% (active). With `CCN1CCN(Cc2ccc(C(=O)Nc3cccc(C#Cc4cccc5[nH]nc(N)c45)c3)cc2C(F)(F)F)CC1` the figure was -76.1% (active); with `COc1cc(-c2cc(-c3cccc(OCC(=O)O)c3)[nH]c(=O)c2C#N)cc(OC)c1OC`, 102% (inactive). To `Cn1cc(-c2cc(N)n3nc(-c4cn(C)c5ccc(Cl)cc45)cc3n2)c2ccccc21` belongs 108% (inactive); to `NS(=O)(=O)c1ccc(NNC(=O)CCC(=O)c2ccccc2)cc1`, 92.5% (inactive); to `Cn1cc(-c2cc3nc(-c4cn(C)c5ncc(Br)cc45)cc(N)n3n2)c2ccccc21`, -82.2% (active). With `Cn1cc(-c2cc3nc(-c4c[nH]c5ccc(Cl)cc45)cc(N)n3n2)c2ccccc21`, the growth is -65.9% (active). As to `O=C(O)c1cccc(-c2ccc(/C=N/NC(=O)c3[nH]c4ccc(Br)cc4c3-c3ccccc3)o2)c1`, the growth is 81.5% (inactive). To `C#CCOc1cc(N(CC)CC)ccc1C(C(=O)NC(C)(C)C)N(C(=O)C1CCc2cc(F)ccc2O1)c1cc(C)cc(C)c1` (stereo not given) belongs 30.9% (inactive); to `CCOC(=O)C1=C(N)N(c2ccccc2)C2=C(C(=O)CC(C)(C)C2)C1c1ccc([N+](=O)[O-])cc1` (stereo not given), 98.4% (inactive). With `O=S(=O)(Nc1cccc(-n2cnc3cc(-c4ccc(O)cc4)ccc32)c1)C1CC1` the figure was 34.8% (inactive); with `Cc1cc(N=C2NC(=O)CS2)n[nH]1`, 101% (inactive). To `Nc1nc(-c2ccccc2)c(N=Nc2ccc([N+](=O)[O-])cc2Cl)s1` belongs 83.7% (inactive); to `COc1cc2c(c(OC)c1OC)C(=O)CC(c1cccc(NC(=O)c3cc(NC(=O)[C@@H](N)CO)ccc3C)c1)O2` (stereo not given in full), 102% (inactive); to `COc1cc2oc(-c3cccc(C(=O)Nc4ccc(Cl)cc4)c3)cc(=O)c2c(OCC(=O)N[C@@H](Cc2ccccc2)C(=O)O)c1OC`, 105% (inactive). In the case of `COc1ccc(NC(=O)[C@H](C)N)cc1C(=O)Nc1cccc(C2CC(=O)c3c(cc(OC)c(OC)c3OC)O2)c1` (stereo not given in full), the growth was 93.8% (inactive). With `Cn1cc(-c2nnc(N)nc2-c2c[nH]c3ccccc23)c2cccnc21` the figure was 50.6% (inactive). To `N#Cc1c(-c2ccc(Br)cc2)nc2n[nH]c(-c3ccc(Br)cc3)c2c1-c1ccc(F)cc1` belongs 85.2% (inactive); to `C=C1CC[C@@H]2[C@]3(C)COC(c4cn(-c5ccccc5)nc4-c4cccc([N+](=O)[O-])c4)O[C@@H]3CC[C@@]2(C)[C@@H]1C/C=C1/C(=O)OC[C@H]1O` (stereo not given in full), 3.71% (active). With `OCC1(CCCc2ccccc2)CCCN(c2nccc3ccccc23)C1` (stereo not given) the figure was 44.4% (inactive); with `CCN1C(=O)/C(=N\N=C(/C)c2ccc3c(c2)Nc2ccccc2S3)c2cc(Cl)ccc21`, 58.9% (inactive). On to `C#C[C@]1(O)CC[C@H]2[C@@H]3CC=C4c5sc(-c6ccc(O)c(O)c6)nc5CC[C@]4(C)[C@H]3CC[C@@]21C`, for which the growth is -89.5% (active). On to `CC12CC[C@@H]3[C@]4(C)COC(c5cn[nH]c5-c5cccc(Cl)c5)O[C@@H]4CC[C@@]3(C)[C@@H]1CC(C1=CCOC1=O)O2` (stereo not given in full), for which the growth is 47.9% (inactive). With `COc1ccc2[nH]cc(-c3nc(N)nnc3-c3cn(C)c4ncccc34)c2c1` the figure was 59.6% (inactive); with `Clc1cccc(N/N=C/c2c[nH]c3ccc(Br)cc23)n1`, -1.39% (active).

Turning to `CCCCCCn1c(O)c(N=Nc2nc(-c3cc4ccccc4oc3=O)cs2)c2ccccc21`, the growth is 63.8% (inactive).

For the compound `Cc1cc(C)cc(C(=O)Nc2cccc(-c3cn(-c4ccc(S(N)(=O)=O)cc4)nn3)c2)c1`, the growth is 32.6% (inactive).

As for `COc1cc(C2CC(c3cc(OC)c(OC)c(OC)c3)=Nc3c(N)nc(N)nc3N2)ccc1Oc1nc(NCCO)nc(N2CCOCC2)n1` (stereo not given), the growth was 93% (inactive). To `Nc1nc(C(F)(F)F)cs1` belongs 111% (inactive).
